Assay results reported in PubChem BioAssay AID1117319 (Southern Research Institute, 2015).
Among all 260,000 compounds or so, about 1,500 (0.58%) were called active. Roughly 5% stayed inconclusive and do not appear here.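 The calls were made as follows: active = inhibition above a set limit at one or more doses, reproduced on every date tested; inconclusive = results disagree between test dates, or hit never tested in dose response; inactive = the rest.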 A selection follows. Entries with a potency or affinity are not part of this list.

Target: Virion infectivity factor (Human immunodeficiency virus type 1 group M subtype B (isolate BH10)) + Virion infectivity factor (Human immunodeficiency virus type 1 group M subtype B (isolate BRU/LAI)) + Virion infectivity factor (Human immunodeficiency virus type 1 group M subtype B (isolate PCV12)) + Virion infectivity factor (Human immunodeficiency virus type 1 group M subtype B (isolate HXB2)) + DNA dC->dU-editing enzyme APOBEC-3G (Homo sapiens) (UniProt P69720+P69721+P69722+P69723+Q9HC16)
Assay: inhibitors of Vif binding to APOBEC3G peptide, primary screen, biochemical, TR-FRET, GST-Vif 1-94, biotin-A3G peptide, dose response retest (AID 1117319);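 also: Vif residues 1-94 fused to GST binding biotinylated APOBEC3G peptide 110-148; 0% = full assay without inhibitor and 100% = GST in place of GST-Vif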
Details: active compounds read high

inhibition, inactive:
Cc1ccc(C(=O)N[C@H](C(=O)OCC(=O)c2ccc[nH]2)C(C)C)cc1 -7.75%
O=C1C(=Cc2ccco2)C(=O)c2ccccc21 -3.58%
O=C1NC(=S)NC1=Cc1ccc(O)cc1 4.35%
O=C1NC(=S)NC1=Cc1ccccc1O -3.79%
Cc1ccc2c(c1)/C(=C/c1ccco1)C(=O)N2 6.3%
Cc1ccc(/C(O)=C2/C(=O)C(=O)N(c3ccccn3)C2c2cccc([N+](=O)[O-])c2)cc1 (stereo unspecified) 1.22%
O=C(Nn1cnnc1)c1ccc(Cl)c([N+](=O)[O-])c1 -7.17%
CCN(CC)C(=O)[C@H]1C[C@H](CC(=O)NCc2ccco2)C(=O)N2CCc3c([nH]c4cc(-c5ccco5)ccc34)[C@]12C -1.87%
O=C(O)CCCNC(=O)c1cncc(Br)c1 -4.15%
COc1cc(-c2nnc3n2CCCCC3)cc(OC)c1OC -1.21%
Cc1ccc(NC(=O)C(NC2CCCC2)c2ccccc2)cc1Cl (stereo unspecified) 21.3%
N#C/C(=C\c1ccc(Sc2nc3ccccc3[nH]2)o1)c1ccccc1 4.57%
N#C/C(=C/c1ccc(Sc2nc3ccccc3[nH]2)o1)c1cccc(F)c1 25.4%
C=CCN1C(=O)S/C(=C/c2ccc(Sc3nc4ccccc4[nH]3)o2)C1=O -2.89%
O=C1NN(c2ccccc2)C(=O)/C1=C/c1ccc(Sc2ccc(Cl)cc2)o1 -5.35%
CC(C)N=C1NN=C(c2cccs2)C(CC(=O)O)S1 (stereo unspecified) 1.51%
CCOc1ncccc1C(=O)OCC(=O)Nc1c(C)cc(C)cc1C 2.59%
Nc1c(C(=O)Nc2ccccc2)sc2nc3c(c(-c4ccco4)c12)CCC3 13.2%
Nc1c(C(=O)Nc2ccccc2)sc2nc3c(c(-c4ccco4)c12)CCCC3 -0.46%
COc1cc(/C=C2/CC/C(=C/c3ccc(O)c(OC)c3)C2=O)ccc1O 32.3%
COc1ccc(/C=C2\CC/C(=C\c3ccc(OC)c(OC)c3)C2=O)cc1OC -3.91%
COc1cc(/C=C2\CCC/C(=C\c3ccc(O)c(OC)c3)C2=O)ccc1O 3.35%
COc1cc(/C=C2\CC/C(=C\c3cc(OC)c(OC)c(OC)c3)C2=O)cc(OC)c1OC 2.04%
Cc1cc(C)cc(OCc2ccc(C(=O)O)o2)c1 9.08%
FC(F)(F)c1ccc(N=Cc2sc(N3CCOCC3)nc2-c2ccccc2)cc1 12.3%
COc1ccc(NC(=O)CN(C)C(=O)c2sc3ccccc3c2Cl)cc1 1.23%
CS(=O)(=O)N(Cc1ccccc1)c1ccc(C(=O)NCc2ccccc2)cc1 25%
C/C(=N\Nc1ccc(S(N)(=O)=O)cc1[N+](=O)[O-])c1ccco1 -3.09%
O=C1OC(c2ccc(Cl)cc2)=C/C1=C/c1cccnc1 1.36%
COC(=O)C1=C(C)NC(C)=C(C(=O)OC)C1c1ccc(NC(C)=O)cc1 -1.45%
O=C(Nc1ccc(Cl)c(Cl)c1)c1ccc(Cl)c(Cl)c1 22.2%
Cc1ccc(NC(=O)c2ccc(Cl)nc2)cc1 16.1%
Cc1ccnc(NC(=O)c2cccc(S(=O)(=O)NCc3ccccc3)c2)c1 -2.28%
COc1cccc(-n2nnc3c(=O)n(Cc4ccc(Br)cc4)cnc32)c1 -0.95%
O=C(OCC(=O)c1cccs1)c1ccc(NC(=O)c2ccco2)cc1 13.8%
CC1(NC(=O)CC[N+](C)(C)CCO)CS(=O)(=O)CC1S(=O)(=O)[O-] (stereo unspecified) 11.7%
CCCC[N+](C)(C)CCC(=O)NC(C)(C)CS(=O)(=O)[O-] 17.8%
CC(=O)Nc1ccc(/C(C)=N/NS(=O)(=O)c2ccccc2)cc1 -13.2%
Cc1ccc(CN2CCSc3ccc(C(=O)NCc4ccco4)cc32)cc1 -7.52%
CN1C(=O)C(=C2CCCCCC2)SC1=S 4.5%
O=C1NC(=S)SC1=C1CCCCCC1 16.7%
O=C(Cn1ncc2c(=O)oc3ccccc3c21)NCCc1ccsc1 -2.92%
COC(=O)[C@@]1(C)[C@H]2C(=O)N(Cc3ccccc3)C(=O)[C@H]2[C@H]2CN(C)C(=NC3CCCCC3)N21 -5.32%
COCCn1c(SCC(=O)Nc2sccc2C(N)=O)nnc1-c1ccncc1 -0.42%
O=C(O)c1cnn2c(C(F)(F)F)cc(-c3ccco3)nc12 23%
CCOC(=O)c1cnn2c(C(F)(F)F)cc(-c3ccco3)nc12 17%
CC(=O)c1cn(N(C)c2ncc(C(F)(F)F)cc2Cl)c(=O)[nH]c1=O -1.96%
CCOc1ccccc1C(=O)NCC(=O)NNC(=O)c1cccc(S(=O)(=O)Nc2ccc(OC)cc2)c1 -2.98%
CC(C)C(=O)Nc1cccc(C(=O)N2CCCCC2C)c1 (stereo unspecified) 12.2%
O=C(Nc1ccccc1)N1CCCC2CCCCC21 (stereo unspecified) 7.94%
CCC(C)N1CCN(S(=O)(=O)c2ccc(NC(C)=O)cc2)CC1 (stereo unspecified) -5.24%
Cn1c(=O)c2c(nc(CN3CCN(C(=O)c4ccco4)CC3)n2Cc2ccc(Cl)cc2)n(C)c1=O -6.63%
O=C(COc1ccccc1)N1CCN(S(=O)(=O)c2ccc(Cl)cc2)CC1 11.7%
COc1ccc(OCC(=O)N2CCN(S(=O)(=O)c3ccc(Cl)cc3)CC2)cc1 0.42%
Cn1c(N)c(C(=O)COC(=O)Cc2ccc(Cl)cc2)c(=O)n(C)c1=O 0.17%
CCS(=O)(=O)c1ccc2c(c1)N(S(C)(=O)=O)CC(C(=O)NN)O2 (stereo unspecified) -7.03%
Cc1ccc2nc(SCC(=O)N3CCN(c4ccccc4)CC3)[nH]c2c1 -0.39%
O=C(CCN1C(=O)c2cccc([N+](=O)[O-])c2C1=O)Nc1nccs1 -4.6%
NC(=O)C1CCN(c2ccc([N+](=O)[O-])cc2Cl)CC1 12.1%
O=[N+]([O-])c1ccc(N2CCN(c3ccccc3O)CC2)c(Cl)c1 -0.29%
N#Cc1csc(CCNC(=O)c2ccccc2)n1 -7.18%
CSc1ccc(-c2ccco2)nn1 11.8%
Nn1c(SCc2ccccc2)nnc1-c1ccco1 2.72%
Clc1ccccc1CSc1ncccn1 -2.52%
Nc1cc(N)nc(SCc2ccccc2Cl)n1 0.21%
c1ccc(CSc2n[nH]c(-c3ccco3)n2)cc1 28.1%
CSc1nnc(-c2ccco2)n1-c1ccccc1 5.76%
CCC(C)[C@H]1CNC(=S)N1CCC12CC3CC(CC(C3)C1)C2 (stereo partly specified) 28.7%
Cc1ccc(N(CC(=O)NCc2ccc3c(c2)OCO3)S(=O)(=O)c2c(C)noc2C)cc1 1.33%
CCc1ccc(-c2nc(CS(=O)CC(=O)NCCN3CCCCCC3)c(C)o2)cc1 (stereo unspecified) -8.11%
CC1CN(C(c2cccs2)c2sc3ncnn3c2O)CC(C)O1 (stereo unspecified) -3.12%
O=S(=O)(/N=C(/Nc1cccc2ccccc12)c1ccccc1)c1ccc(Br)cc1 3.03%
CCOC(=O)N1CCC(N2CCN(S(=O)(=O)c3ccc(C)cc3)CC2)CC1 3.57%
CCCCC(=O)Nc1ccc(Br)cn1 -2.24%
CCCCCCC(=O)Nc1ccc(Br)cn1 22.8%
C/C(=N/NC(=O)c1ccccc1)c1ccc(NC(=O)C(F)(F)F)cc1 1.31%
Cc1ccc(OCC(O)CNCc2ccc(F)cc2)cc1 (stereo unspecified) 4.08%
O=C(Nc1ccc(CN2CCCCC2)cc1)c1cccc(F)c1 -2.63%
O=C(CSc1nc2ccccc2n1CCc1ccccc1)NC1CC1 16.5%
COc1ccc(C(=O)CSc2nc3ccccc3n2CC(=O)c2ccccc2)cc1 2.41%
CC(=O)Nc1ccc(NC(=O)[C@@H](NC(=O)c2ccccc2F)C(C)C)cc1 2.31%
CCC(C)[C@H](NC(=O)Nc1ccccc1F)C(=O)OC (stereo partly specified) 85.4%
COc1ccc(NC(=O)Nc2cccs2)cn1 9.16%
Cc1cc(F)ccc1S(=O)(=O)Nc1ccccc1C(=O)Nc1ccccc1-c1nc2ccccc2[nH]1 16.7%
Cc1cc(F)ccc1S(=O)(=O)Nc1ccccc1C(=O)Nc1ncn[nH]1 -4.68%
COc1ccccc1NC(=O)C(C)OC(=O)CN1C(=O)C2CC=CCC2C1=O (stereo unspecified) -6.25%
COc1ccc(CCN2CC(C(=O)N(C)CCn3nc(C)cc3C)CCC2=O)cc1 (stereo unspecified) 6.02%
Cc1cc(C)n(Cc2ccc(C(=O)O)cc2)n1 -1.33%
Cc1ccc(C)n1-c1cccc(C(=O)Nc2ccccc2)c1 18.2%
CCc1ccc(C(=O)O)cc1 0.16%
Cc1ccc(-c2ccccc2)n1-c1cccc(C(=O)O)c1 0.87%
Cc1cc(N)ccc1-n1c(C)ccc1C 15.6%
Cc1cc(C(=O)O)ccc1-n1c(C)cc(C=C2C(=O)c3ccccc3C2=O)c1C -10.7%
Cc1ccc(-c2ccccc2)n1-c1ccc(C(=O)O)cc1 -4.6%
Cc1ccc(C)n1-c1ccc(C(=O)NN)cc1 -3.66%
Cc1cc(C)cc(NC(=O)CCNS(=O)(=O)c2ccc3c(c2)oc(=O)n3C)c1 17.7%
